Laboratory results from PubChem BioAssay AID504834 (National Center for Advancing Translational Sciences (NCATS), 2011).
The campaign covered roughly 320,000 compounds. About 22,000 (6.9%) were called active. Not shown: some 27% with an inconclusive outcome. The sample as a whole holds a higher share of actives than the screen did. Unmarked numbers belong to inactive results. Calls follow the shape of the dose curve; as a rule, active = well fitted inhibition curve with a large enough effect; inconclusive = small, poorly fitted or top-dose-only effect, or another doubt; inactive = no such curve, though single readings can be large or run the other way.

Assay: Primary qHTS for delayed death inhibitors of the malarial parasite plastid, 96 hour incubation
Conditions: P. falciparum luciferase reporter growth; series mostly up to 28.7 µM; activity change, negative = inhibition: at the top concentration
Summary of the method: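 Compounds incubated with erythrocytes infected by luciferase-expressing P. falciparum (2% hematocrit, 0.05% parasitemia final) for 96 hours, 37 C in 5% CO2. Growth inhibition scored as decreased luciferase luminescence.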
% is scaled to controls: 0 for no effect and ±100 for the full control effect; potency is read from the fitted curve at half-maximal effect.

SMILES | activity change, negative = inhibition [%] | Potency
CCOC(=O)Nc1sc(C(=O)N(C)C)c(C)c1C(=O)OCC | 207 | –
COc1ccccc1CN1CCCC(N2CCN(c3ccc(F)cc3)CC2)C1 (configuration not stated) | 6.1 | –
O=C(CN1C(=O)COc2ccccc21)Nc1ccc(F)cc1 | – | 1.47 µM (active)
N#Cc1nc(-c2cccc3ccccc23)oc1N | 18.9 | –
CCCc1cc(=O)oc2c(C)c(O)c(CN3CCCCC3)cc12 | – | 2.08 µM (active)
CCc1ccc(S(=O)(=O)NCC(O)COc2ccc(OC)cc2)cc1 (configuration not stated) | 30.5 | –
Cc1nn(C)c(C)c1C(C)NC(=O)c1ccc(OC2CCN(Cc3ccccn3)CC2)cc1 (configuration not stated) | -23.8 | –
COc1ccc(NC(=O)CCNS(=O)(=O)c2ccc3c(c2)c(=O)n(C)c(=O)n3C)cc1OC | 65 | –
O=C(NCCCn1ccnc1)/C(=C\c1ccccc1F)NC(=O)c1ccccc1 | 22.2 | –
O=S1(=O)N=C(N(CCO)/N=C/c2ccccc2F)c2ccccc21 | -11.7 | –
O=C(NCc1ccco1)c1ccc([N+](=O)[O-])cc1Cl | -5.31 | –
CCN(Cc1ccccc1)C(=O)CCS(=O)(=O)c1ccc2c(c1)oc(=O)n2C | 7.96 | –
COc1ccc(C(C)(C)C)cc1NC(=O)CCN1C(=O)C2CCCCC2C1=O (configuration not stated) | -28.3 | –
COc1ccc(CNC(=O)C(=O)NCC2OCCN2C(=O)c2ccc(OC)cc2)cc1 (configuration not stated) | -5.85 | –
CCCOc1ccc(CN(CCO)CCO)cc1C(=O)OC | – | 8.28 µM (active)
CC(=O)NCCC(=O)Nc1nc(-c2ccc3c(c2)OCCO3)cs1 | 105 | –
CC1CCN(C(=O)COC(=O)c2cc(=O)[nH]c3ccccc23)CC1 | 2.14 | –
CC1(C)CC(=O)c2ccc(O)cc2O1 | 31 | –
CCc1nc2cccnc2n1-c1ccc(C(=O)O)cc1 | -9.55 | –
C=C1c2c(Cl)ccc(O)c2C(O)=C2C(=O)[C@]3(O)C(O)=C(C(N)=O)C(=O)[C@@H](N(C)C)[C@@H]3[C@@H](O)C12 (some centres not stated) | – | 0.738 µM (active)
Cc1ccc(NC(=O)C(CC(=O)O)C2CCCO2)c(C)c1 (configuration not stated) | 8.69 | –
O=C(Nc1nonc1-c1ccc(Cl)cc1)c1ccco1 | 5.85 | –
O=C(COC(=O)CNS(=O)(=O)c1ccc(F)c(F)c1F)NC1CCCC1 | 15 | –

SMILES | activity change, negative = inhibition [%] | Potency
CC(=O)Nc1cccc(-c2cnc3ccccc3n2)c1 | -1.47 | –
COCCN1C(=O)C(=O)/C(=C(/O)c2ccc(S(=O)(=O)N3CCCCC3)cc2)C1c1ccc(OC)c(OC)c1 (configuration not stated) | – | 9.28 µM (active)
COc1cc(CCC(=O)N2CCN(c3ccccc3Cl)CC2)cc(OC)c1OC | -23.8 | –
Cc1ccc(S(=O)(=O)N2CCCCC2)cc1C(=O)N1CCN(CCO)CC1 | 30.1 | –
O=C1c2ccccc2C(=O)C1c1ccccc1F | -0.389 | –
Cc1cccc(-n2c(=O)c3c(C)c(C)sc3n(CC(N)=O)c2=O)c1 | 32.2 | –
CCCn1nc(C(=O)Nc2ccc3nc(C)sc3c2)c2ccccc2c1=O | -16 | –
CC(OC(=O)CN1C(=O)c2ccccc2C1=O)C(=O)c1ccccc1 (configuration not stated) | 13.1 | –
CC1CCN(S(=O)(=O)c2ccc3c(c2)n(C)c(=O)n3C)CC1 | 39.9 | –
CCOc1ccc(CNC(=O)C2CCCN(c3nnc(C)c4c(C)n(-c5ccccc5)nc34)C2)cc1 (configuration not stated) | -5.12 | –
COc1ccc(-c2cc(C(F)(F)F)nc(NCc3cccnc3)n2)cc1 | – | 13.1 µM (active)
Cc1ccc2c(c1)C1CN(C)CCC1N2C(=S)Nc1ccc(Cl)cc1Cl (configuration not stated) | -2.18 | –
CCC(C)N1C(=O)S/C(=C/c2ccc(Sc3nc4ccccc4[nH]3)o2)C1=O (configuration not stated) | – | 1.65 µM (active)
O=C(Nc1nnc(CCN2CCCCC2)s1)c1cccc(Cl)c1 | 29.8 | –
COC(=O)c1ccc(Nc2ncnc3sccc23)cc1 | 38 | –
Cc1cccc2c1cnn2C(=O)CCC(=O)NC1CCCCC1 | – | 13.1 µM (active)
Cc1c(C(=O)OCC(=O)N2CCCC2=O)oc2ccccc12 | 20 | –
Cc1nc2ccccc2c(=O)n1-c1ccc(NS(=O)(=O)c2ccc(F)cc2F)cc1 | 17.4 | –
Cc1cc(NC(=O)Nc2c[nH]c(=O)[nH]c2=O)ccc1Br | 40.8 | –
COc1ccc(CN2C3CCCC2CC(NC(=O)c2cccc(F)c2)C3)cc1 (configuration not stated) | -95.4 | –
CCCCc1cc(=O)oc2c(C)c(OCC(=O)N3CCC(C(N)=O)CC3)ccc12 | 19.5 | –
O=C(NCc1ccncc1)c1ccc(NS(=O)(=O)c2cccc([N+](=O)[O-])c2)cc1 | -1.86 | –
Cc1ccc(Nc2ncnc3c2cnn3C)c(C)c1 | -14.4 | –

SMILES | activity change, negative = inhibition [%] | Potency
O=C(C1CC1)N1CCN=C1SCc1ccc(Cl)cc1 | 7.45 | –
Cc1ccc(NC(=O)CCNS(=O)(=O)c2ccc3c(c2)oc(=O)n3C)cc1C | 14.7 | –
COc1cc(C=O)c(Br)cc1OCC(=O)NCc1ccccc1 | – | 11.7 µM (active)
Cc1ccnc(NC(=O)CCC(=O)N(CC(=O)NCCc2ccccc2)Cc2cccs2)c1 | 40.5 | –
COc1cccc(NC(=O)CCNS(=O)(=O)c2ccc3c(c2)oc(=O)n3C)c1 | – | 7.38 µM (active)
O=C(CSc1nnc(-c2cccs2)n1Cc1ccccc1)N1CCc2ccccc2C1 | – | 10.4 µM (active)
Cc1ccc(C(=O)NCCc2nnc(SCC(=O)Nc3cccc(C(=O)O)c3)n2C)cc1 | 4.52 | –
O=C(O)C1CCC(CNS(=O)(=O)c2ccc(Br)cc2)CC1 (configuration not stated) | 2.75 | –
COc1ccc(NC(=O)CN2C(=O)COc3ccc(S(=O)(=O)N4CCOCC4)cc32)cc1 | -0.78 | –
COc1ccccc1C1C(C(N)=O)=C(C)Nc2nc(CCCO)nn21 (configuration not stated) | 9.37 | –
O=C(CN(Cc1ccccc1)C(=O)CCC(=O)Nc1ccccn1)NCCc1ccccc1 | – | 13.1 µM (active)
CCOC(=O)c1sc(NC(=O)CCN2CCOCC2)c(C(=O)OCC)c1C | 22.1 | –
CC1CCCN(CC(O)COCc2ccccc2)C1 (configuration not stated) | 33.6 | –
O=C(O)CCC(=O)Nc1ccc(OCC2CCCO2)cc1 (configuration not stated) | 0 | –
O=C(COc1ccccc1)N1CCN=C1SCc1cccc(F)c1 | 8.33 | –
O=C(COC(=O)C1CC2CCCC(C1)C2=O)NC(=O)c1ccccc1 (configuration not stated) | 11.2 | –
CCOc1cc(C)c(S(=O)(=O)NCc2ccccn2)cc1C | -29.9 | –
Cc1ccc(-c2csc(NC(=O)c3cnccn3)n2)cc1C | -3.59 | –
C=CCn1c(COc2ccccc2F)nnc1SCC(=O)N1CC(=O)Nc2ccccc21 | – | 8.28 µM (active)
O=C(Nc1nnc(SCc2c(Cl)cccc2Cl)s1)c1cccc([N+](=O)[O-])c1 | 1.35 | –
CCn1c(Cc2ccccc2)nnc1SCc1nc2ccccc2c(=O)[nH]1 | 9.46 | –
